Drawing on PubChem BioAssay (NCI), this text covers growth for 40 compounds.

Compounds without any hit were thinned out: in the full panel of roughly 83,000, 20% have a hit.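 For each line, cells grew in 96-well plates with the test compound present at a single concentration for 48 hours.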 Unmarked numbers belong to inactive results. Activity calls are given as the source filed them. Rule for the calls: active = growth percent below 10; inactive = the rest.

For this assay, the system named is SK-OV-3 ovarian. The assay can be described thus: NCI-60 one-dose screen, 48 h (100 = growth as untreated, 0 = no growth, -100 = all killed). The settings on record: 10 µM unless noted.
On to `N#C/C(=C\c1ccc(-c2ccc(Cl)cc2)o1)C(=O)Nc1ncc(Cc2ccc(Br)cc2)s1`, for which the growth is 70.3%.
As for `O=C(COc1ccc(/C=C2\C(=O)Nc3ccc(Cl)cc32)cc1)Nc1ccc(Cl)cc1`, the growth is 88.3%.
The value for `CC(O)c1cccc(/C(N)=N/C(N)=N/c2nc3ccccc3s2)c1` (stereo not given) was 105%.
The value for `O=C(CN1CCN(c2cc(=O)[nH]c3ccc(F)cc23)CC1)N(c1ccccc1)c1ccccc1` was 109%; that for `Cn1c(SCC(=O)c2ccc(Br)cc2)nc2ccccc2c1=O` was 98.9%; that for `NC(N)=NS(=O)(=O)c1ccc(N=Nc2c(N)nn(-c3ccc([N+](=O)[O-])cc3[N+](=O)[O-])c2N)cc1` was 91.4%.
The value for `Cc1cc2nc3c4cc(C#N)ccc4n(CCN(C)C)c3nc2cc1C` was -4.4% (active); that for `O=C(CCCCCCN1CC(=O)N2[C@@H](c3cccs3)c3[nH]c4ccccc4c3C[C@H]2C1=O)NO` was 101%.
As for `O=C(CSc1nc2ccccc2c(=O)n1CCc1ccccc1)Nc1ccc(S(=O)(=O)Nc2ccc(Cl)nn2)cc1`, the growth was 94.1%.
With `CC1=C(C)C(=O)C(Nc2ccc(C)c(C)c2)=C(Br)C1=O`, the growth is 100%.
For the compound `COc1cc(/C=C2/C(=O)Nc3ccc(Cl)cc32)ccc1OCc1ccc(Cl)cc1`, the growth was 110%.
For the compound `Cc1ccc2c(n1)C(=O)C(Cl)=C(Nc1ccc(C(C)C)cc1)C2=O`, the growth was 106%.
In the case of `CN1CCN(c2ccc(Nc3nc(NCCNS(=O)(=O)c4ccccc4)c4sccc4n3)cc2)CC1`, the growth is 107%.
Next, `CNC(=O)c1cc(N2CCc3cc(NC(=O)Nc4ccc(N5CCN(C)CC5)c(C(F)(F)F)c4)ccc32)ccn1`: 107%; `C=C(C)[C@@H]1CC[C@]2(COCCCNCCCN)CC[C@]3(C)[C@H](CC[C@@H]4[C@@]5(C)CC[C@H](O)C(C)(C)[C@@H]5CC[C@]43C)[C@@H]12`: 105%.
The value for `CN1CCN(Cc2ccc(NC(=O)c3cncc(C#Cc4cnc5ccc(OCC6COC6)nn45)c3)cc2C(F)(F)F)CC1` was -22.6% (active).
The value for `CCN(CC)S(=O)(=O)c1ccc(-c2nc(C(Cl)Cl)nc3cc(-c4ccc(F)cc4)nn23)cc1` was 42.7%.
For `O=C(COc1ccc(/C=C2\C(=O)Nc3ccc(F)cc32)cc1)Nc1ccccc1`, the growth was 96.9%.
Regarding `CN1CCN(c2ccc(Nc3nc(NCCCNS(=O)(=O)c4ccc(F)cc4)c4sccc4n3)cc2)CC1`, the growth is 115%.
`COc1cccc(N2CCN(C3=C(Cl)C(=O)c4ncccc4C3=O)CC2)c1`: the growth is 93.8%.
Next, `C#CCOc1cccc(-c2nc(N)nc(Nc3ccccc3SSc3ccccc3Nc3nc(N)nc(-c4cccc(OCC#C)c4)n3)n2)c1`: 91.5%; `O=C(CSc1nnc(-c2ccc(Cl)cc2)n1-c1ccccc1)Nc1ccc(Cl)cc1`: 75%.
Next, `NC(=O)n1c(=O)n(-c2cccc(C(F)(F)F)c2)c(=O)c2cc(-c3ccc(F)cc3F)ccc21`: -12.9% (active).
For `C#CCOc1ccc(/C=N/Nc2nc(-c3ccc(OC)cc3)cs2)cc1`, the growth was 99.6%.
With `O=C(CSc1nnc(-c2ccc(Cl)cc2)n1-c1ccccc1)Nc1ccccc1Cl`, the growth is 125%.
The value for `CCOC(=O)c1c(NC(=O)c2cccc(C(F)(F)F)c2)sc2c3c(ccc12)OCN(C)C3` was 75.7%.
In the case of `CN1CCN(Cc2ccc(NC(=O)c3cncc(C#Cc4cnc5ccc(OCCCS(C)(=O)=O)nn45)c3)cc2C(F)(F)F)CC1`, the growth was -10.9% (active).
Next, `CCOC(=O)c1c(NCC(=O)Nc2cccc([N+](=O)[O-])c2)sc(C(C)=O)c1C`: -13.4% (active); `N#Cc1c(-c2cccs2)cc(-c2cnccn2)nc1SCC(=O)N/N=C/c1ccccc1`: 106%; `CN1CCN(Cc2ccc(NC(=O)c3cncc(C#Cc4cnc5ccc(O[C@@H]6CCOC6)nn45)c3)cc2C(F)(F)F)CC1`: -67.8% (active).
With `O=C(CCCCCCNC(=O)c1csc(Br)n1)NO`, the growth was 56.3%.
The value for `O=C(NCCNc1cc(-c2cn(-c3ccccc3)nc2-c2cccc(O)c2)ccn1)Nc1cc(C(F)(F)F)cc(C(F)(F)F)c1` was 104%.
Next, `COC(=O)c1ccc(NC2=C(Cl)C(=O)c3nc(C)ccc3C2=O)cc1`: 125%.
The value for `CCOP(=O)(OCC)OC[C@]12CCC(C)(C)C[C@H]1C1=CC[C@@H]3[C@@]4(C)CC[C@H](OP(=O)(OCC)OCC)C(C)(C)[C@@H]4CC[C@@]3(C)[C@]1(C)CC2` was 73.2%.
For the compound `C/C(=N/N)c1nnn(-c2ccc(Br)cc2)c1C`, the growth was 109%.
Turning to `O=C(N/N=C\c1ccc(F)cc1)c1ccc2nc(-c3ccc(Br)cc3)[nH]c2c1`, the growth is 90.9%.
Next, `O=C1Nc2ccc(F)cc2/C1=C\C(=O)c1ccc(NS(=O)(=O)c2ccccc2)cc1`: 112%; `CCCCCc1ccc(S(=O)(=O)Nc2cc(-c3csc(N)n3)ccc2OC)cc1`: 127%.
Next, `CN1CCN(c2ccc(Nc3nc(NCCNS(=O)(=O)c4ccc5ccccc5c4)c4sccc4n3)cc2)CC1`: 128%; `CCn1c2ccc(/C=N/N(C)S(=O)(=O)CCN(C)C)cc2c2cc(/C=N/N(C)S(=O)(=O)CCN(C)C)ccc21`: 106%.
